# From PubChem BioAssay AID463212 (Sanford-Burnham Center for Chemical Genomics, 2010)
# Hit rate of the full screen: of about 330,000 compounds, about 4,400 (1.3%) were called active. Shown is part of a subset that was picked to be rich in actives. Unmarked numbers belong to inactive results.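 How the source made its calls: active means growth inhibition of the mutant yeast at or above 50%; inactive means the rest.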
# Assay: growth inhibition of tim23-1 ts yeast – luminescence, uHTS, primary screen (AID 463212);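 further: temperature-sensitive mutant grown at 25 °C; plate controls were DMSO-treated mutant yeast for no effect and medium wells lacking yeast for full effect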
# Settings: S. cerevisiae tim23-1 growth, BacTiter-Glo luminescence, 24 h; at 20 µM; hits give high values
row,Compound,inhibition
1,CC(=O)N1c2ccc(S(=O)(=O)N3CCCC(C(=O)Nc4cccc(F)c4)C3)cc2CC1C (configuration not stated),19.4%
2,NC(=O)c1cc(-c2cccnc2)nc2ccc(Br)cc12,-4.37%
3,O=C1C(C=NCC2CCCO2)=C(O)c2ccccc21 (configuration not stated),6.49%
4,CC1=C(C(=O)OCC2CCCCC2)C(c2ccc(F)cc2)NC(=O)N1 (configuration not stated),23.5%
5,CCc1ccc(NC(=O)NC(C)c2ccc3c(c2)OCO3)cc1 (configuration not stated),22.5%
6,COc1cc(/C=N/Nc2nc3ccccc3s2)ccc1O,51.9% (active)
7,COc1ccc(/C=C(\C#N)C(=O)OCC(=O)N(C)C2CCS(=O)(=O)C2)cc1 (configuration not stated),-18.1%
8,O=C1Nc2ccccc2/C1=C/c1ccnc2ccccc12,51.2% (active)
9,CSc1nccc(NC(=O)c2ccc(C(C)(C)C)cc2)n1,42.9%
10,O=C(Cc1c(F)cccc1Cl)Nc1ncc([N+](=O)[O-])s1,55.4% (active)
11,CCSC1=C(C#N)C(=O)n2c1cc1c2CCCC1,58% (active)
12,O=C(/C(=C/c1cccc(Cl)c1)c1nc2ccccc2[nH]1)c1ccccc1,44.9%
13,Cc1ccc(-c2cc(C(=O)N3CCc4ccccc4C3)no2)cc1,15.5%
14,COc1ccc(C)cc1NC(=O)CSc1nnc(CC(=O)Nc2ccccc2F)n1C,3.22%
15,COc1ccc(C/C(N)=N/OC(=O)c2ccco2)cc1OC,2.63%
16,COc1cc(NS(=O)(=O)c2ccc(N/C=C(\C=O)c3nc4cc(Cl)ccc4o3)cc2)nc(OC)n1,15.4%
17,CC(C)[C@H](NC(=O)OCc1ccccc1)C(=O)OCc1ccccc1,16%
18,CC(OC(=O)CCCc1c[nH]c2ccccc12)C(=O)Nc1ccc(S(N)(=O)=O)cc1 (configuration not stated),11.1%
19,CC(=O)c1ccc(NC(=O)c2ccc(-n3cncn3)c([N+](=O)[O-])c2)cc1,-6.94%
20,COc1cccc(CN2C(=O)CCC2(C)C(=O)NC2CCCCCC2)c1 (configuration not stated),-1.86%
21,CCN1/C(=C\c2ccc3ccccc3[n+]2CC)Sc2cc(C)ccc21,51.5% (active)
22,CC(OC(=O)c1ccc2ccccc2n1)C(=O)c1ccccc1 (configuration not stated),10.7%
23,CC(=O)N1N=C(c2ccncc2)OC1(Cc1ccccc1)Cc1ccccc1,52.9% (active)
24,COC(=O)NNC1=CC(=O)CC(C)(C)C1,-3.94%
25,CC(=O)O[C@H]1CC[C@@]2(C)[C@@H](CC[C@@H]3[C@@H]2CC[C@]2(C)[C@@H](C(C)(C)O)C[C@@H]32)C1,28.2%

row,Compound,inhibition
1,O=c1oc2ccccc2c(NC2CCCCC2)c1NS(=O)(=O)c1ccc(Cl)cc1,25.2%
2,CC(C)C[C@H](NC(=O)NCCc1ccc(Cl)cc1)C(=O)O,9.43%
3,COc1ccc(CCNC(=O)c2cnc(Cl)c(Cl)c2)cc1,1.06%
4,Oc1ccccc1CNc1ncc(Br)cc1Br,45.5%
5,CCCCN(CCCC)CC(O)Cn1c2ccccc2c(=O)c2ccccc21 (configuration not stated),5.18%
6,Cc1ccc(S(=O)(=O)NC2CCCCCC2)cc1,51.4% (active)
7,Fc1ccc2cnc(-c3ccccc3)cc2c1,31.1%
8,c1ccc2cc(CCCc3cc4ccccc4cn3)ncc2c1,51.6% (active)
9,COc1ccc(/C(O)=C2/C(=O)C(=O)N(CC3CCCO3)C2c2ccc(OC)c(OC)c2)cc1 (configuration not stated),-1.19%
10,O=[N+]([O-])c1ccc2nc(-c3ccccn3)[nH]c2c1,46.5%
11,COc1ccc(CCNC(=O)CN(c2ccccc2)S(C)(=O)=O)cc1,10.1%
12,O=C(c1ccco1)N1CCN(C(=O)c2cc(-c3ccccc3F)no2)CC1,19.6%
13,CN(Cc1ccccc1)C(=O)COC(=O)c1ccccc1Nc1ccccc1,42%
14,CCN(CC(=O)Nc1cc(Cl)ccc1C)C(=O)CSCc1ccccc1,18.4%
15,Cc1[nH]c2ccccc2c1-c1ccc(Cl)nn1,5.43%
16,CC1(C)C2CCC1(C)C(OC(=O)c1ccc(O)cc1)C2 (configuration not stated),70% (active)
17,O=C(c1ccncc1)N1CCN(S(=O)(=O)c2cccc([N+](=O)[O-])c2)CC1,3.41%
18,Cc1cccc(-c2nc(Nc3ccc(O)cc3)c3ccccc3n2)c1,62.7% (active)
19,Cc1cc(C(C)(C)C)cc(C)c1N,9.69%
20,CC1CCCCC12NC(=O)N(CC(=O)N1CCN(c3ccccc3)CC1)C2=O (configuration not stated),17.7%
21,CC/C(=N\NC(=S)NC(C)C)c1ccc(OC(F)F)cc1,30.3%
22,COc1cccc(-c2nnc(NC(=O)c3ccc(S(=O)(=O)N(CC(C)C)CC(C)C)cc3)o2)c1,11.6%
23,Clc1ccc(C2CC(c3cccs3)n3ncnc3N2)cc1Cl (configuration not stated),50.5% (active)
24,Cc1cc(NC(=O)CSCc2nc(-c3cccc(Cl)c3)oc2C)no1,1.1%
25,CSc1ccccc1-c1nnc(-c2ccc(Cl)cc2)o1,21.3%

row,Compound,inhibition
1,CCOC(=O)c1c(NC(C)=O)sc2c(O)c(Br)ccc12,20.3%
2,O=C(N/N=C\c1ccc(-c2ccc(Cl)c(Cl)c2)o1)C(=O)N1CCCC1,-5.25%
3,COc1ccc(C2CC(c3ccc(C)cc3)Nc3ncnn32)cc1 (configuration not stated),27.1%
4,CN1C(=O)/C(=C\c2cc(Br)cs2)c2ccccc21,24.9%
5,NS(=O)(=O)c1ccc(NC(=S)N2CCCC2)cc1,-14.9%
6,C/C(CC(=O)Nc1cccc(F)c1)=N\NC(=O)C(=O)NC1CCCCC1,18.3%
7,O=c1c2ccccc2nc2n1C(CSCc1cccc(C(F)(F)F)c1)CS2 (configuration not stated),14.7%
8,Cc1nn(-c2ccccc2)c(C)c1/C=C/C(=O)OC(C)C(N)=O (configuration not stated),10.4%
9,COc1ccc(C(=O)C(C)OC(=O)c2cccc(S(=O)(=O)Nc3c(C)n(C)n(-c4ccccc4)c3=O)c2)cc1 (configuration not stated),15.2%
10,Fc1ccccc1-c1cc2cc3c(cc2cn1)OCO3,54.8% (active)
11,CSc1ncnc2sc(C)c(C)c12,-2.76%
12,Cc1nn(Cc2ccc(F)cc2)c(C)c1NC(=O)c1cccnc1Cl,9.85%
13,O=C(NCc1ccc2c(c1)OCO2)C1CCCN(S(=O)(=O)c2cccs2)C1 (configuration not stated),7.36%
14,Cc1ccc(N2C(=O)CC(Sc3ncn[nH]3)C2=O)cc1 (configuration not stated),-0.146%
15,Cc1ccc(-c2csc(NCCc3nc4cc(Cl)c(Cl)cc4n3CCOCCO)n2)cc1,25.4%
16,CC1=NOC(=O)/C1=C\c1ccccc1,16.8%
17,Cc1ccc(NNC(=O)c2c(F)cccc2Cl)cc1Cl,44.2%
18,COc1ccc(/C(N)=N/OC(=O)CCCc2ccccc2)cc1,71.1% (active)
19,Cc1nc2cc(S(=O)(=O)C(F)(F)F)ccc2s1,-1.26%
20,O=S(=O)(c1ccccc1)c1nc(Cc2ccccc2)oc1N1CCOCC1,7.56%
21,O=C(Nc1ccncc1)c1ccc(Cl)c([N+](=O)[O-])c1,-42.5%
22,COc1cccc(CNc2ncc(-c3ccccc3)n2C)c1,-8.62%
23,CC(C)(C)c1ccc(Oc2ccc(N)cc2)cc1,60.7% (active)
24,Cc1onc(NC(=O)c2ccc([N+](=O)[O-])o2)c1Br,55.6% (active)
25,CCOc1cc(NC(=O)c2ccccc2C(=O)O)c(OCC)cc1NC(=O)c1ccccc1F,53% (active)

row,Compound,inhibition
1,C=CCn1c(=O)c(C(=O)Nc2ncccc2O)c(O)c2ccccc21,33.8%
2,CN(C)Cc1ccccc1C1(O)c2ccccc2CSc2ccccc21 (configuration not stated),34.6%
3,Cc1ccc(C(C[N+](=O)[O-])c2c(C)cc3ccccn23)cc1 (configuration not stated),48.5%
4,CC(=O)c1ccccc1NC(=O)C1CC(=O)N(c2ccc3c(c2)OCCO3)C1 (configuration not stated),14.1%
5,CN1CCN(C(=O)c2ccc(-c3ccc(Br)cc3)o2)CC1,4.87%
6,Cc1nn(CC(=O)N2CCCCC2)c(=O)c2nn(-c3ccccc3)c(C)c12,5.69%
7,c1ccc(-c2csc(N3CCc4ccccc4C3)n2)cc1,14.4%
8,Cc1ccc2c(N)c(C(=O)c3ccccc3)sc2n1,48.6%
9,CCc1ccc(C2C(C#N)=C(N)N(N3CCOCC3)C3=C2C(=O)CC(C)(C)C3)s1 (configuration not stated),5.14%
10,O=C(/C=C/c1ccc(Cl)cc1Cl)c1cccnc1,31.1%
11,COCCNc1ccc(-c2n[nH]c(=O)c3ccccc23)cc1[N+](=O)[O-],1.96%
12,COCCCNC(=O)C1CCN(c2ccc(N3CCOCC3)nn2)CC1,16.9%
13,COc1ccc(S(=O)(=O)N2CCOCC2)cc1NC(=O)Cc1c(F)cccc1Cl,5.42%
14,Oc1ccc(Br)cc1/C=N/Nc1ccccn1,68% (active)
15,O=C(COC(=O)C1CCCO1)Nc1nc(-c2ccc(F)cc2)cs1 (configuration not stated),11.2%
16,O=C(NC1CCCCCC1)C1CCN(C(=O)c2ccc(Cl)cc2)CC1,15.7%
17,COc1ccc2nc(NC(=O)[C@@H]3CCCN3C(=O)c3cccs3)sc2c1,25.9%
18,Cc1cc(Nc2ccc(Br)cc2)nc2ccccc12,55.5% (active)
19,Cc1ccc(/C=N/NC(=O)CN2CCN(Cc3ccccc3)CC2)s1,0.916%
20,CCOC(=O)N1CCN(C(=O)c2ccc3nc4cc(Cl)ccc4c(=O)n3c2)CC1,10.4%
21,CC(=O)NC(=S)Nc1ccc(NC(=O)c2cccnc2)cc1,16.1%
22,NS(=O)(=O)c1ccc(CCNC(=O)CNC(=O)Cc2ccccc2)cc1,7.58%
